Test [1] can be described thus: small molecules captured by biotinylated probe aFSTL3 – biochemical, small-molecule microarray, fluorescence 635/667, stem cell growth factor project, primary screen (AID 1064).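 Further: measures binding of the biotinylated anti-FSTL3 antibody to printed compounds.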 The note with it: higher = more signal.
Test [2] is described as follows: binders from COS7 lysate, DM2A8 probe, primary screen, torsin A project, cell lysate, small-molecule microarray, fluorescence 635/667 (AID 1065). The note with it: higher = more signal, COS7 lysate expressing mutant human TOR1A.
Test [3] in a line: small molecules captured by biotinylated probe aFGF2 – biochemical, small-molecule microarray, fluorescence 635/667, stem cell growth factor project, primary screen (AID 1067).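 Further: measures binding of biotinylated aFGF2 protein to printed compounds on slides; z-score merges feature fluorescence and signal-to-noise across triplicate slides.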 The note with it: higher = more signal.
Test [4] can be described thus: small molecules captured by biotinylated probe aFGF10 – biochemical, small-molecule microarray, fluorescence 635/667, stem cell growth factor project, primary screen (AID 1071).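 Further: score merges 667 nm spot intensity and signal to noise from triplicate slides.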 To be noted: higher = more signal.
For test [5], the target named is Neurogenic locus notch homolog protein 2 (Homo sapiens) (UniProt Q04721). As to the kind of experiment: small molecules binding Notch2 protein – biochemical, small-molecule microarray, 635 nm fluorescence, stem cell growth factors, primary screen (AID 1073). To be noted: higher = more signal.
In test [6] the target is Pro-neuregulin-1, membrane-bound isoform (Homo sapiens) (UniProt Q02297). Description: small molecules binding neuregulin-1 protein – biochemical, small-molecule microarray, fluorescence 635/667, psychiatric disease protein project, primary screen (AID 1075).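 Further: score combines 667 nm spot fluorescence with signal to noise.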 The note with it: NRG1 binding, 635 nm fluorescence, higher = more signal.
Test [7] deals with Neuregulin-1 EGF-like domain. Description: small molecules binding NRG1 EGF domain – biochemical, small-molecule microarray, 635 nm fluorescence, primary screen (AID 1081).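 Further: binding of the protein to compounds printed on small-molecule microarray slides.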 To be noted: higher = more signal.
A short description of test [8]: FRG1 expression reporter modulators in myotubes – cell-based, C2C12 myotubes, firefly/Renilla luciferase, luminescence, FRG1 inhibition for FSHD, primary screen (AID 1084). To be noted: FRG1 promoter luciferase, higher = more signal, called active from +8 up or from −8 down.
Test [9] is described as follows: small molecules captured by biotinylated probe aFST – biochemical, small-molecule microarray, fluorescence 635/667, stem cell growth factor project, primary screen (AID 1086).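 Further: score merges 667 nm fluorescence with signal-to-noise of each printed compound spot.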 To be noted: higher = more signal.
A short description of test [10]: binders of probe aHhip on microarray, primary screen, stem cell growth factor project, biochemical, small-molecule microarray, fluorescence 635/667 (AID 1087).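 Further: score merges spot fluorescence at 667nm with spot signal to noise ratio.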 To be noted: higher = more signal.
Test [11] deals with PRMT1 (protein arginine N-methyltransferase 1). As to the kind of experiment: small molecules binding arginine methyltransferase PRMT1 – biochemical, small-molecule microarray, 635 nm fluorescence, primary screen (AID 1088).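 Further: binding of Prmt1 protein to compounds spotted on small-molecule microarray slides.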 To be noted: higher = more signal.
The nature of test [12]: growth effects on S. cerevisiae YJM789 – YJM789 clinical isolate, OD600, 24 h, basal, primary screen (AID 1089).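 Further: growth of clinical yeast isolate S. cerevisiae YJM 789 seeded 1000 cells per well; test concentration not given here.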 To be noted: higher = more signal, called active from +8 up or from −8 down.
Test [13] can be described thus: S. pombe growth modifiers, basal conditions – strain 972, OD600, 24 h, no modulator, primary screen (AID 1090).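 Further: basal condition with compound alone and no growth modifier present; test concentration not given here.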 To be noted: S. pombe 972 growth, higher = more signal, called active from +8 up or from −8 down.
Test [14] can be described thus: budding yeast growth modifiers under rapamycin – strain BY4716, OD600, 96 h, primary screen (AID 1091). Further: test concentration not given here. To be noted: S. cerevisiae BY4716 + rapamycin, higher = more signal, called active from +8 up or from −8 down.
Test [15] concerns the target Torsin-1A-interacting protein 2 (Homo sapiens) (UniProt Q8NFQ8). As to the kind of experiment: small molecules binding lysate-expressed LULL1 – cell lysate, human LULL1 lysate, 635/667 nm fluorescence, primary screen (AID 1092).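 Further: score merges per-feature 667 nm fluorescence with signal-to-noise.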 The note with it: small-molecule microarray, hLULL1 lysate binding, 635 nm fluorescence; higher = more signal.
The nature of test [16]: optical density change of DRC41 E. coli – strain DRC41, OD650, 24 h, E. coli filamentation project, primary screen (AID 1093).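 Further: MC1000 strain lacking acrAB efflux and sulA so SOS filamentation is blocked; test concentration not given here.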 The note with it: E. coli DRC41 growth, higher = more signal, called active from +8 up or from −8 down.
Test [17] is described as follows: probe aLefty2 binding to arrayed compounds – biochemical, biotinylated probe, 635/667 nm fluorescence, primary screen (AID 1094).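 Further: score merges spot fluorescence near 667 nm with spot signal-to-noise ratio.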 The note with it: small-molecule microarray, higher = more signal.
The test system of test [18] is Noggin (protein binding on small-molecule microarray). As to the kind of experiment: small molecules binding Noggin protein – biochemical, 635/667 nm fluorescence, primary screen (AID 1095).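 Further: score merges 667 nm feature fluorescence with signal to noise over triplicate slides.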 The note with it: 635 nm fluorescence, higher = more signal.
The target in test [19] is Neurogenic locus notch homolog protein 3 (Homo sapiens) (UniProt Q9UM47). As to the kind of experiment: small molecules binding NOTCH3 protein – biochemical, 635/667 nm fluorescence, primary screen (AID 1096). To be noted: small-molecule microarray, 635 nm fluorescence, higher = more signal.
The nature of test [20]: probe aEGFR binding to arrayed compounds – biochemical, biotinylated probe, 635/667 nm fluorescence, primary screen (AID 1097).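 Further: probe is a biotinylated anti-EGFR antibody binding compounds printed on slides; score combines fluorescence near 667 nm and signal to noise of each spot.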 To be noted: small-molecule microarray, higher = more signal.

SMILES strings stand for the structures. Active and inactive are the calls of the source.

Chain of Neurogenic locus notch homolog protein 3 (Homo sapiens) (Q9UM47 whole entry, looked up): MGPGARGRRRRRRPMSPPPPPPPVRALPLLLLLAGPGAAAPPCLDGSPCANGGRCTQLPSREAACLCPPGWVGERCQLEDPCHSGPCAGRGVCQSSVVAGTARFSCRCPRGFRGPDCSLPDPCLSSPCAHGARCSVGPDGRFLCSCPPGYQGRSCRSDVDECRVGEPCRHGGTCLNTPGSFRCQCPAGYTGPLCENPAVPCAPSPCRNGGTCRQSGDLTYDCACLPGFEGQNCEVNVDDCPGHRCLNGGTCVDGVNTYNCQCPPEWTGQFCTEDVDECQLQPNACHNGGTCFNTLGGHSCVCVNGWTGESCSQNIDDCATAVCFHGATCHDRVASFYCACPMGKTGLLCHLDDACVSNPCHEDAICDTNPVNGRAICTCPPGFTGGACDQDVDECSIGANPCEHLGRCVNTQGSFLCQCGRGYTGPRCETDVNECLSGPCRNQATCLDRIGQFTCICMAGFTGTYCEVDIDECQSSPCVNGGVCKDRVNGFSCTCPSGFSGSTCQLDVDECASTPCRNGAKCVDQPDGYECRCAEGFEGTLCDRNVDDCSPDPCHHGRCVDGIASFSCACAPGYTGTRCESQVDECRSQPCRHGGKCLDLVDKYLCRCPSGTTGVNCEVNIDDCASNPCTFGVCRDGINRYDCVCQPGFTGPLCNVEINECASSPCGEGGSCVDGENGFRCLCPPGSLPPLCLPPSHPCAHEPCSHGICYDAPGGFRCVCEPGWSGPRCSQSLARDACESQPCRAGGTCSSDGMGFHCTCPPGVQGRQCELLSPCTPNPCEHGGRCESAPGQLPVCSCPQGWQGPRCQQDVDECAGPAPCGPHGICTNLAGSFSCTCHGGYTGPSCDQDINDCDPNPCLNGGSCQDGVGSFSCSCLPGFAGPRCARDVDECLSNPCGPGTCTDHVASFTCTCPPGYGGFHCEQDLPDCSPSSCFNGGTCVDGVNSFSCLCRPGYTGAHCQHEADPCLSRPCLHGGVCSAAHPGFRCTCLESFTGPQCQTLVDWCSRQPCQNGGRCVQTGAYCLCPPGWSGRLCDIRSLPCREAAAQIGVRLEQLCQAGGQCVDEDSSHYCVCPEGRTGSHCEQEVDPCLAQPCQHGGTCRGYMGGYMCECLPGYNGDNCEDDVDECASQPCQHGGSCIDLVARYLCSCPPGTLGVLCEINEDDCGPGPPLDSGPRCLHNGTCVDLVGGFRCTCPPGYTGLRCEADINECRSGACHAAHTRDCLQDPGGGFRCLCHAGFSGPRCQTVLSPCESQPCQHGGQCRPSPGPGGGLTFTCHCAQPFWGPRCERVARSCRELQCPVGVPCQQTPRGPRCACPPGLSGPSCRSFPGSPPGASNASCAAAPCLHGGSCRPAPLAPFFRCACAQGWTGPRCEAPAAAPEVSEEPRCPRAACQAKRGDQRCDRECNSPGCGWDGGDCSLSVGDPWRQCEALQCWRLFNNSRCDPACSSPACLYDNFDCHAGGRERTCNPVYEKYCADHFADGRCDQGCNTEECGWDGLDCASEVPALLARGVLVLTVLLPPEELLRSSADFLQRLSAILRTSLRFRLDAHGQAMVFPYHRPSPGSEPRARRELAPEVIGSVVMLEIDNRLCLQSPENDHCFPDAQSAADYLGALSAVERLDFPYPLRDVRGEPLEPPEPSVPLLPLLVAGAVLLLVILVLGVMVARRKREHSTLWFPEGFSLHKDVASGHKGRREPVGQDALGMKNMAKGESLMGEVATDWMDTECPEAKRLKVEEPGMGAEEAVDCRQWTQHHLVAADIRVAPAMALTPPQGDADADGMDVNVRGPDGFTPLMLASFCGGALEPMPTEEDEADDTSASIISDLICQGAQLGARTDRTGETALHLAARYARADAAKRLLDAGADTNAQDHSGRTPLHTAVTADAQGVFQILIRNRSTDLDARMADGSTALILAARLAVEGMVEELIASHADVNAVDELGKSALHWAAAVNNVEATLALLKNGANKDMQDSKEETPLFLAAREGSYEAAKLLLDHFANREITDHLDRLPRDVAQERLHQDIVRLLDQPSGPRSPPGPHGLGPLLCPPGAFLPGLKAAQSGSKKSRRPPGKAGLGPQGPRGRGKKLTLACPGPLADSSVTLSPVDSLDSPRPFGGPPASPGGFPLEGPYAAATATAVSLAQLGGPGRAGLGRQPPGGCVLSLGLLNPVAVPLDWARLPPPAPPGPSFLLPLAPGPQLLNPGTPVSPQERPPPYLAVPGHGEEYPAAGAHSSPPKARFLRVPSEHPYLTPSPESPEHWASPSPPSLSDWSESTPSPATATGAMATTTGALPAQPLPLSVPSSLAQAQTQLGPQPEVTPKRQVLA
Chain of Torsin-1A-interacting protein 2 (Homo sapiens) (Q8NFQ8 whole entry, looked up): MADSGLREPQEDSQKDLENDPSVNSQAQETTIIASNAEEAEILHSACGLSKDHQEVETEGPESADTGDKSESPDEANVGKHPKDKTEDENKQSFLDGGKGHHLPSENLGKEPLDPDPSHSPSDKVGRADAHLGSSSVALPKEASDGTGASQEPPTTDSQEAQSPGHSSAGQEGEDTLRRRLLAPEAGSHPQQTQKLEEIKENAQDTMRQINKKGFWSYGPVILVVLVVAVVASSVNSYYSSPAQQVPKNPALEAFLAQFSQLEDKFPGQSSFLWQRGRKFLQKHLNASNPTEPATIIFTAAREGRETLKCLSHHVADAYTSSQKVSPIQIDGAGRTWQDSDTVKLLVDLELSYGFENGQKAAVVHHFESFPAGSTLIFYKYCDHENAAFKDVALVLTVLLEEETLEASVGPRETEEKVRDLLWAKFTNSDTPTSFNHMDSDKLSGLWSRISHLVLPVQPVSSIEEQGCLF
Chain of Pro-neuregulin-1, membrane-bound isoform (Homo sapiens) (Q02297 whole entry, looked up, the tested form may be a part, canonical isoform): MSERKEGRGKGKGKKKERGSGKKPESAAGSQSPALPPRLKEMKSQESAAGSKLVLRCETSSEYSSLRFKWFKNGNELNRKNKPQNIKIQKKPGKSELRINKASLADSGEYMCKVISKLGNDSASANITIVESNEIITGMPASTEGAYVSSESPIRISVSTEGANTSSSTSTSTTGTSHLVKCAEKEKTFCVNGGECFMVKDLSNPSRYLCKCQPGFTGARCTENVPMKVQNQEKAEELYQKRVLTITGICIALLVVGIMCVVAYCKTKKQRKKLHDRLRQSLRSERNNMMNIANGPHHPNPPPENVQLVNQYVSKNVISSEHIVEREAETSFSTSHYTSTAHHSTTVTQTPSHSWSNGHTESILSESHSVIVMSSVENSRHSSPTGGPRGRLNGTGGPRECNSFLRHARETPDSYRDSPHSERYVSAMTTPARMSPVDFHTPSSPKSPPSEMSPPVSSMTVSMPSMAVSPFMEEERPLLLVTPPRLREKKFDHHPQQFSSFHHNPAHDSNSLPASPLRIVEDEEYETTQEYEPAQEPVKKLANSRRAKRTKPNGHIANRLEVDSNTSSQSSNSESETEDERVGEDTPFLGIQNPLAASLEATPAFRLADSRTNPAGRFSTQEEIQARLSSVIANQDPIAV

`CC(CCN1CCc2nc(-c3ccccc3)c(-c3ccccc3)cc2C1)=NOC(C)CN1CCCc2nc(C)c(C)cc21` (stereo not given): the composite z-score is -0.0304 in test [1]; 1.12 in test [2]; 0.0762 in [3]; 0.681 in test [4]; 1.4 in test [5]; 0.72 in test [6]. Moreover, the composite z-score is 1.08 in [7]; 0.676 in [9]; 0.316 in [10]; 1.56 in test [11]; 2.22 in [15]; 0.0704 in [17]. Besides, the composite z-score in test [18] amounted to 0.582; in test [19] it was 1.09; in test [20], 0.0709. The z-score in test [8] is 1.1 (inactive); in test [12] it was -1.4 (inactive); in [13], -12.6 (active); in [14] it was -3.45 (inactive); in test [16] it was 0.419 (inactive).

In the case of `CC(=O)OC[C@H]1O[C@H](C#CCCc2ccccc2)C=C[C@@H]1OC(C)=O`, the composite z-score is -0.692 in test [1]; 0.271 in test [2]; -0.0732 in test [3]; 0.335 in test [4]; 0.445 in test [5]; 1.22 in test [6]. Further, the composite z-score in test [7] was determined as 0.543; in test [9], 0.302; in [10], 0.0053; in [11], 0.374; in test [15], 1.38; in test [17], 0.0092. Besides, the composite z-score in test [18] is 0.57; in test [19], 0.341; in [20], -0.021. Further, the z-score in [8] is 0.0903 (inactive); in test [12] it was 0.664 (inactive); in [13], -2.4 (inactive); in test [14], -0.116 (inactive); in test [16], 0.396 (inactive).

With `CCOC(=O)[C@H](Cc1ccccc1)NC(=O)CCC1CC(OC(=O)NCc2ccc3c(c2)OCO3)CC2(CCCC(COC(=O)NCCOC)O2)O1` (stereo not given in full), the composite z-score in test [1] was -0.444; in [2] it was 1.85; in test [3], -0.0533; in test [4] it was 0.688; in test [5] it was 0.994; in [6], 0.63. The composite z-score is 0.773 in test [7]; 0.412 in [9]; 0.524 in test [10]; 1.56 in [11]; 2.34 in test [15]; -0.166 in test [17]. The composite z-score in test [18] is 0.884; in test [19] it was 1.05; in [20], 0.0059. The z-score was 1.75 (inactive) in test [8]; -0.439 (inactive) in test [12]; -0.25 (inactive) in test [13]; -0.364 (inactive) in test [14]; -0.141 (inactive) in [16].

Take `CON=C1c2cc(OC)ccc2O[C@H](c2cccc(OC)c2)[C@H]1O`: the composite z-score in test [1] was -0.289; in test [2], 0.707; in [3] it was -0.0473; in test [4], 0.492; in test [5], 0.385; in [6] it was 0.247. In addition, the composite z-score in test [7] is 0.945; in [9], 0.583; in test [10], 0.0053; in [11], -0.0242; in test [15], 0.365; in test [17] it was -0.0515. In addition, the results for the composite z-score in test [18], in test [19] and in [20] were 0.588, 0.684 and 0.0242, respectively. Also, the z-score is 5.9 (inactive) in [8]; -0.976 (inactive) in test [12]; -3 (inactive) in test [13]; -1.75 (inactive) in test [14]; 0.792 (inactive) in test [16].

As for `CC(=O)OC[C@H]1O[C@@H](ON=C(C)CCN2CCCCc3nc(C)c(C)cc32)[C@H](OC(C)=O)[C@@H](OC(C)=O)[C@@H]1OC(C)=O`, the composite z-score in test [1] is -0.587; in test [2], 0.515; in [3] it was -0.0801; in test [4], 0.751; in test [5], 1; in test [6], 0.853. For the same molecule, the composite z-score in [7] was 1.16; in test [9], 0.551; in [10], 0.0881; in [11] it was 1.53; in test [15] it was 1.07; in [17], -0.0179. In addition, the composite z-score was 0.708 in test [18], 0.927 in test [19] and 0.145 in test [20]. Moreover, the z-score in test [8] is 0.694 (inactive); in test [12] it was -0.61 (inactive); in test [13], -0.149 (inactive); in test [14], -0.175 (inactive); in test [16] it was -0.871 (inactive).
